From PubChem
Most compounds without a hit are left out; they make up all but 2.3% or so of the library.
MEKK2wt PB1 HTS = raises or lowers MEK5 binding to wildtype human MEKK2 PB1 domain | binding response (% of control), % at 10 µM | bead flow cytometry, Alexa488-MEK5 binding to MEKK2 WT; actives lie on both sides | 290,000 tested, 1.1% active | Q9Y2U5 | AID 1531; in the data active = binding response below about 67% or above about 130%; inconclusive = no clear call, values can overlap the other calls; inactive = in between
UBC13 polyUb = inhibitors of human UBC13 polyubiquitin chain formation | P61088 | inhibition, % at 20 µM | TR-FRET | AID 485273 | 330,000 tested, 0.47% active; in the data active = inhibition above about 45%, passing the limit was not always enough; inconclusive = no clear call, values can overlap the other calls
MEKK3 PB1 HTS = raises or lowers MEK5 binding to the human MEKK3 PB1 domain; bead-based flow cytometry, Alexa488-MEK5 binding to MEKK3; actives lie on both sides; 0 = blocked by unlabeled MEK5, 100 = vehicle; binding response (% of control), % at 10 µM; 290,000 tested, 1.4% active; AID 1529;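 active = binding response more than 3 SD above or below the average of its plate-row segment, actives on both sides; inconclusive = wells at one plate position flagged as instrument error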;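 note: Alexa488 bead fluorescence after subtracting the streptavidin-only scavenger bead signal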
Target sequence (Q99759 whole entry, looked up, the tested form may be a part): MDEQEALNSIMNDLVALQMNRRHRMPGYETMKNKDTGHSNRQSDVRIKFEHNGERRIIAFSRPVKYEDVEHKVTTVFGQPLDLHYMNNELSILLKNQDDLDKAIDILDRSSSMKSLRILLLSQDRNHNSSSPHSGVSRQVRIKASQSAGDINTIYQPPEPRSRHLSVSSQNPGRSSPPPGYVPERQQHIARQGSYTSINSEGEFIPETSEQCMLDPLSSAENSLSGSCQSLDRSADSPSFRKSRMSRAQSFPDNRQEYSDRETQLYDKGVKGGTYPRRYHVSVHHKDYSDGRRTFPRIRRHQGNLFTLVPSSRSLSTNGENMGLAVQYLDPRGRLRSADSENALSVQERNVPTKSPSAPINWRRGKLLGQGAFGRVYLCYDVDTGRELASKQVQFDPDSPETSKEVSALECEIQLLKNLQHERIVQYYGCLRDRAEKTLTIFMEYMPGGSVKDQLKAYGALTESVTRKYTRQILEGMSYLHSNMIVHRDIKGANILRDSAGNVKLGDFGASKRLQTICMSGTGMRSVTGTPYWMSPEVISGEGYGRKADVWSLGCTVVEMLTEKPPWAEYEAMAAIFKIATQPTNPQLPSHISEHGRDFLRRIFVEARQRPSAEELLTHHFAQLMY
MEKK2mut PB1 HTS = signal of MEK5 binding to mutant human MEKK2 PB1 domain; bead flow cytometry, Alexa488-MEK5 binding to MEKK2 mutant; percent response, % at 10 µM; 290,000 tested, 0.35% active; AID 1530; in the data active = percent response above about 24%, passing the limit was not always enough
Casp3 counter = caspase-3 inhibition (UBC13 counter-screen); shares compounds with UBC13 polyUb; Recombinant caspase-3, Caspase-Glo 3/7 luminescence, 60 min; inhibition, % at 20 µM; 1,400 tested, 4% active;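 active = mean inhibition across replicates above about 26%, limit read from the data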
UBC13 conf = confirmation of human UBC13 polyubiquitin inhibitors | shares compounds with UBC13 polyUb | UBC13 polyubiquitination, TR-FRET, biochemical | inhibition, % at 10 µM | 1,400 tested, 68% active | AID 488859; in the data active = inhibition above about 45%; inconclusive = no clear call, values can overlap the other calls
Hits are given with their value.

COC(=O)C1=CO[C@@H](O[C@@H]2O[C@H](CO)[C@@H](O)[C@H](O)[C@H]2O)C2C1C=C[C@@]2(O)CO (some centres undefined) was read as UBC13 polyUb inactive.
COc1ccc(NC(=O)Nc2ccon2)c(OC)c1 was read as MEKK2wt PB1 HTS inactive, UBC13 polyUb inactive, MEKK3 PB1 HTS inactive and MEKK2mut PB1 HTS inactive.
O=C(CCc1ccccc1)NNC(=O)c1ccccn1 was read as MEKK2wt PB1 HTS inactive, UBC13 polyUb 50, MEKK3 PB1 HTS inactive, MEKK2mut PB1 HTS inactive, Casp3 counter inactive and UBC13 conf 64.
CCCCN(CC)CCCNC(=O)c1cc2c(=O)n(C)c3ccccc3c2n1C was read as MEKK2wt PB1 HTS inactive, UBC13 polyUb 49, MEKK3 PB1 HTS inactive, MEKK2mut PB1 HTS inactive, Casp3 counter inactive and UBC13 conf inactive.
Screening COc1ccc(NC(=O)N(C)C[C@H]2Oc3ccc(NC(=O)c4ccncc4)cc3C(=O)N([C@H](C)CO)C[C@@H]2C)cc1 returned UBC13 polyUb inactive.
For O=C(Nc1sc2c(c1C(=O)NCCCO)CCCC2)c1ccccc1 the results were MEKK2wt PB1 HTS inactive, UBC13 polyUb inactive, MEKK3 PB1 HTS inactive and MEKK2mut PB1 HTS inactive.
`COc1ccc(NC(=O)c2nc[nH]c2C(=O)NCc2ccccc2)cc1` gave UBC13 polyUb 60.0, Casp3 counter inactive and UBC13 conf inactive.
Screening Cc1sc2ncnc(N)c2c1C returned MEKK2wt PB1 HTS inactive, UBC13 polyUb 61.0, MEKK3 PB1 HTS inactive, MEKK2mut PB1 HTS inactive, Casp3 counter inactive and UBC13 conf 49.2.
Screening CCCCC(=O)NC(=S)NNC(=O)c1ccc(OC)cc1 returned MEKK2wt PB1 HTS inactive, UBC13 polyUb 68.6, MEKK3 PB1 HTS inactive, MEKK2mut PB1 HTS inactive, Casp3 counter inactive and UBC13 conf inactive.
`c1ccc2c(-c3nnc(SCc4cn5ccccc5n4)o3)c[nH]c2c1` gave MEKK2wt PB1 HTS inactive, UBC13 polyUb inactive, MEKK3 PB1 HTS inactive and MEKK2mut PB1 HTS inactive.
O=C(/C=C/c1ccccc1)N/C(=C/c1ccccc1)C(=O)N1CCCCC1 was read as MEKK2wt PB1 HTS inactive, UBC13 polyUb inactive, MEKK3 PB1 HTS inactive and MEKK2mut PB1 HTS inactive.
`O=C(Nc1ccccn1)c1cc(-c2ccc(Cl)s2)nc2ccccc12` gave UBC13 polyUb 47.3, Casp3 counter inactive and UBC13 conf inconclusive.
`CN(Cc1cccc(F)c1)CC(O)COCc1ccccc1Cl` (centres undefined) gave MEKK2wt PB1 HTS inactive, UBC13 polyUb inactive, MEKK3 PB1 HTS inactive and MEKK2mut PB1 HTS inactive.
`COc1ccc(C(=O)Nc2cc(Cl)ccc2-n2cncn2)c(OC)c1OC` gave UBC13 polyUb inactive.
`COc1cccc(-c2nc(CS(=O)(=O)CC(=O)NCCCN3CCOCC3)c(C)o2)c1` gave MEKK2wt PB1 HTS inactive, UBC13 polyUb inactive, MEKK3 PB1 HTS inactive and MEKK2mut PB1 HTS inactive.
For CCN(Cc1ccccc1)S(=O)(=O)c1ccc(C(=O)N(CCCN(C)C)c2nc3cc4c(cc3s2)OCCO4)cc1 the results were UBC13 polyUb 96, Casp3 counter inactive and UBC13 conf 114.
Screening COc1ccc(C)c2sc(N(CCCN(C)C)C(=O)c3ccc(S(=O)(=O)N(C)C)cc3)nc12 returned MEKK2wt PB1 HTS inactive, UBC13 polyUb 49, MEKK3 PB1 HTS inactive, MEKK2mut PB1 HTS inactive, Casp3 counter inactive and UBC13 conf 54.
Screening O=C(C1CCCO1)N1CCN(S(=O)(=O)c2cc(C(F)(F)F)ccc2Cl)CC1 (centres undefined) returned UBC13 polyUb inactive.
CCN(CC)CCCNc1nc2cc(OC)c(OC)cc2c2nc(-c3ccccc3)nn12 was read as MEKK2wt PB1 HTS inactive, UBC13 polyUb 55, MEKK3 PB1 HTS inactive, MEKK2mut PB1 HTS inactive, Casp3 counter inactive and UBC13 conf 45.
`CC(C)(C)c1nnc(SCC(=O)Nc2ccc(N3CCCCC3)cc2)n1N` gave UBC13 polyUb inactive.
`CCOC(=O)c1ccc(NC(=O)c2nc[nH]c2C(=O)N[C@H](C)c2ccccc2)cc1` gave MEKK2wt PB1 HTS inactive, UBC13 polyUb 70.3, MEKK3 PB1 HTS inactive, MEKK2mut PB1 HTS inactive, Casp3 counter inactive and UBC13 conf inactive.
Screening CCN1CCc2c(sc(N)c2C#N)C1 returned MEKK2wt PB1 HTS inactive, UBC13 polyUb inactive, MEKK3 PB1 HTS inactive and MEKK2mut PB1 HTS inactive.
Screening Cc1ccccc1CCN(C(=O)Cn1nnc2ccccc21)C(C(=O)NCC1CCCO1)c1nc2ccccc2n1C (centres undefined) returned MEKK2wt PB1 HTS inactive, UBC13 polyUb inactive, MEKK3 PB1 HTS inactive and MEKK2mut PB1 HTS inactive.
Screening COCCNC(=S)N=Nc1c(O)[nH]c2c(C)cc(C)cc12 returned MEKK2wt PB1 HTS inactive, UBC13 polyUb 87, MEKK3 PB1 HTS inactive, MEKK2mut PB1 HTS inactive, Casp3 counter inactive and UBC13 conf 102.
Screening C=CCN1C=C2C(=O)C(C)(OC(=O)CCC(=O)OC)C(=O)C=C2C=C1C1CC1 (centres undefined) returned MEKK2wt PB1 HTS inactive, UBC13 polyUb inactive, MEKK3 PB1 HTS inactive and MEKK2mut PB1 HTS inactive.
`O=C1NC2(CCCCCC2)N=C1c1ccc(Br)cc1` gave MEKK2wt PB1 HTS inactive, UBC13 polyUb 49, MEKK3 PB1 HTS inactive, MEKK2mut PB1 HTS inactive, Casp3 counter inactive and UBC13 conf inconclusive.
Screening COc1cc(C2C(C#N)=C(N)Oc3n[nH]c(-c4cccs4)c32)cc(OC)c1O (centres undefined) returned MEKK2wt PB1 HTS inactive, UBC13 polyUb 83.8, MEKK3 PB1 HTS inactive, MEKK2mut PB1 HTS inactive, Casp3 counter inactive and UBC13 conf 87.6.
`CN1CCN(CCCNC(=O)c2ccc(/C=C3\Oc4ccccc4N(Cc4ccccc4F)C3=O)cc2)CC1` gave MEKK2wt PB1 HTS 159.0, UBC13 polyUb 45.4, MEKK3 PB1 HTS inactive, MEKK2mut PB1 HTS 29.0, Casp3 counter inactive and UBC13 conf 51.6.
For CN(CC(=O)NCc1ccncc1)S(=O)(=O)c1ccc(F)cc1 the results were MEKK2wt PB1 HTS inactive, UBC13 polyUb inactive, MEKK3 PB1 HTS inactive and MEKK2mut PB1 HTS inactive.
For CCCOc1ccc(C(=O)NNC(=S)NC(=O)CC)cc1 the results were MEKK2wt PB1 HTS inactive, UBC13 polyUb 66.4, MEKK3 PB1 HTS inactive, MEKK2mut PB1 HTS inactive, Casp3 counter inactive and UBC13 conf 82.7.
CCOC(=O)c1ccc(NC(=O)c2nc[nH]c2C(=O)N[C@@H](C)C(=O)OC(C)(C)C)cc1 was read as MEKK2wt PB1 HTS inactive, UBC13 polyUb 58.0, MEKK3 PB1 HTS inactive, MEKK2mut PB1 HTS inactive, Casp3 counter inactive and UBC13 conf inactive.
Screening COc1cc2nc(NCCCN3CCN(C)CC3)n3nc(-c4ccccc4)nc3c2cc1OC returned MEKK2wt PB1 HTS inactive, UBC13 polyUb 66, MEKK3 PB1 HTS inactive, MEKK2mut PB1 HTS inactive, Casp3 counter inactive and UBC13 conf 74.
